The structures appear in SMILES notation. Hit rate of the full screen: of about 16,000 compounds, about 4,000 (25%) were called active. Not shown: some 26% with an inconclusive outcome. These entries were drawn from the full list. Unmarked numbers belong to inactive results. Calls come from the whole dose curve; as a rule, active = well fitted curve in the direction sought with a large enough effect; inconclusive = small, poorly fitted or top-dose-only effect, or effect the other way; inactive = no such curve, though single readings can be large or run the other way.
% is set by controls: 0 for no effect and ±100 for the full control effect.

This experiment deals with Cytochrome P450 2C9 (Homo sapiens) (UniProt P11712). In words: Cytochrome panel assay with activity outcomes. As to conditions: recombinant CYP, pro-luciferin dealkylation, luminescence, p450-cyp2c9; series mostly up to 57.1 µM; activity, negative = inhibition: at the top concentration.
Chain of Cytochrome P450 2C9 (Homo sapiens) (P11712 whole entry, looked up): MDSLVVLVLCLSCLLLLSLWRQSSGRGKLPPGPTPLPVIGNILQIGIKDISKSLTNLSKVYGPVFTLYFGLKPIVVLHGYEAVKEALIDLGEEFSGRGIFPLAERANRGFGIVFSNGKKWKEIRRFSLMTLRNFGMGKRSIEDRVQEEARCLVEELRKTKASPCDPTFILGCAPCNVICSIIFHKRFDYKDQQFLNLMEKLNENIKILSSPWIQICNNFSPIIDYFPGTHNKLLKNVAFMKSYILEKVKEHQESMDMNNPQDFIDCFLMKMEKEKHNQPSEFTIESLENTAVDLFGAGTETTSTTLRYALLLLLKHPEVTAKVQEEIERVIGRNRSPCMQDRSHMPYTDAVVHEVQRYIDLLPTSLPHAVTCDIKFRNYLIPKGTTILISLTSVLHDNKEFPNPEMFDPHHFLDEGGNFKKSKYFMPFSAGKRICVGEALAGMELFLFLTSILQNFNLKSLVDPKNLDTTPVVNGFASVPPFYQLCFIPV
As for `CN1CCCC2(CCN(S(=O)(=O)c3ccccc3)CC2)C1`, the “activity, negative = inhibition” value was -4.86%.
As for `CCCCn1c(NCc2ccccc2NS(=O)(=O)c2ccc(C)cc2)nc2ccccc21`, the AC50 is 1.58 µM (active).
Regarding `COCCNc1nc(-c2cccc(NS(C)(=O)=O)c2)nc2ccccc12`, the activity, negative = inhibition is 2.19% [at 2.29 µM]. With `O=S(=O)(c1cccc(-c2nnc(-c3ccc(Br)cc3)o2)c1)N1CCCCCC1`, the AC50 is 5.01 µM (active).
`CS(=O)(=O)Nc1cccc(-c2nccc(-n3ccnc3)n2)c1`: the activity, negative = inhibition is -8.16% [at 2.29 µM].
Take `CCc1nnc(NC(=O)C2Cc3ccccc3CN2S(=O)(=O)c2ccc(C)cc2)s1` (centres undefined): the AC50 is 3.98 µM (active).
Take `COc1ccc(C2C(C(=O)N3CCOCC3)CCC(=O)N2c2ccc(OC)cc2)cc1` (centres undefined): the “activity, negative = inhibition” value was -18.2%.
As to `COC(=O)/C=C\c1cc(O)ccc1O`, the concentration at half-maximal activity (AC50) was 7.94 µM (active).
On to `Cc1ccc(OC(=O)c2ccc(N3CCOCC3)c([N+](=O)[O-])c2)cc1`, for which the AC50 was 14.1 µM (active).
With `Cn1c(CCC(=O)Nc2ccc(N3CCOCC3)cc2)nc(=O)c2ccccc21`, the “activity, negative = inhibition” value is 13.8%.
On the same count and under the same terms, next, `O=C1c2ccccc2-c2ccc(N(Cc3ccc(Br)cc3)Cc3ccc(Br)cc3)cc21`: -1.26% [at 11.4 µM].
Regarding `CC(C)(N=NC(C)(C)C1=NCCN1)C1=NCCN1`, the activity, negative = inhibition was 3.47% [at 11.4 µM].
Same read-out and setting: next, `COc1cccc(Nc2ncc3nc(CCc4ccccc4)c(=O)n(CCC#N)c3n2)c1`: 10.7%.
`COCc1c(C(N)=O)nnn1-c1nonc1N`: the “activity, negative = inhibition” value was -9.91%.
As for `CC1CC2(CCCCC2)N2C(=O)C(=O)c3cccc1c32` (centres undefined), the AC50 is 5.01 µM (active).
With `CCNS(=O)(=O)c1ccc(NC(=O)c2cc(C(F)(F)F)nn2C)cc1`, the “activity, negative = inhibition” value was 3.85%.
Still for that read-out and setting: next, `COC(=O)N1CCC2(CC1)CN(c1ccccn1)C2`: 0.409%; `CCOc1ccc(/C(O)=C2\C(=O)C(=O)N(CCOCCO)C2c2ccccc2OC)cc1` (centres undefined): -28.2%.
Turning to `CCOC(=O)N1CCN(c2nc(-c3cccs3)cc(C(F)(F)F)n2)CC1`, the AC50 was 1.58 µM (active).
Consider `Cc1cccc(CN2CCN(CC(=O)O)C2=O)c1`, for which the “activity, negative = inhibition” value was -24.3%.
In the case of `Cc1cnc(CNc2nc(-c3ccccc3C(F)(F)F)nc3ccccc23)cn1`, the activity, negative = inhibition was -16.4% [at 2.29 µM].
Turning to `CC(C)(C)N(NC(=O)Nc1ccccc1)C(=O)c1ccccc1Cl`, the AC50 was 14.1 µM (active).
On to `Cc1cc2ccccc2n1CCNC(=O)C1CCCC1`, for which the “activity, negative = inhibition” value was -42.8%.
On the same count and under the same terms, the figure for `C[C@H]1COC(=O)[C@H](Cc2ccccc2)NC(=O)[C@@H](C)COC(=O)[C@H](Cc2ccccc2)NC1=O` is -8.11% [at 11.4 µM].
Consider `COc1ccc(CONS(=O)(=O)c2ccc(NC(C)=O)cc2)cc1Cl`, for which the AC50 was 12.6 µM (active).
As for `O=C(c1cccc(F)c1)N1CCC2(CC1)CN(c1ccncc1)C2`, the AC50 was 5.01 µM (active).
For the compound `O=C1CCCC=C1[C@@H](O)COCc1ccccc1`, the activity, negative = inhibition is 3.8% [at 11.4 µM].
On to `CCOC(=O)c1ccc(S(=O)(=O)Nc2ccc3cn[nH]c3c2)cc1`, for which the AC50 is 0.794 µM (active).
For the compound `COc1ccc2[nH]cc(CCNc3ncncc3-c3ccc(N(C)C)cc3)c2c1`, the AC50 is 0.501 µM (active).
Turning to `Cc1cccc(CNc2ccnc(-c3ccc(C(=O)N(C)C)cc3)n2)c1`, the activity, negative = inhibition is -11.3% [at 2.29 µM].
As to `COc1ccc(CC(=O)NC(=S)Nc2ccc(S(=O)(=O)NC(C)(C)C)cc2)cc1`, the AC50 was 8.91 µM (active).
As to `COc1cccc(Cn2c(=O)c(-c3ccccc3)nc3cnc(N4CCNCC4)nc32)c1`, the AC50 is 12.6 µM (active).
On to `CCCCOC(=S)NC(=O)c1sc2ccccc2c1Cl`, for which the half-maximal activity concentration (AC50) is 0.282 µM (active).
Consider `Cc1cc(Cl)ccc1NC(=O)CN1CCC(C(O)(c2ccccc2)c2ccccc2)CC1`, for which the AC50 was 7.08 µM (active).
On to `O=C(c1cccc(F)c1)N1CCC2(CC1)CN(c1cccc(-c3ccccc3)c1)C2`, for which the “activity, negative = inhibition” value is -14.6%.
In the case of `C[C@@H]1O[C@@H](O)[C@@H](O)[C@H](O)[C@H]1O`, the activity, negative = inhibition is 0.774% [at 11.4 µM].
In the case of `CSC1=N/C(=C\c2ccc(C)cc2)C(=O)S1`, the AC50 is 22.4 µM (active).
Consider `O=[N+]([O-])c1ccc(Nc2nc3ccccc3s2)cc1`, for which the AC50 was 1.26 µM (active).
For the compound `CC(Sc1ccc2c(c1)OCCO2)C(=O)Nc1ncc(Cl)cc1Cl` (centres undefined), the AC50 is 3.98 µM (active).
Consider `COc1cccc(Cn2c(=O)c(-c3cccc(C#N)c3)nc3cnc(OC)nc32)c1`, for which the AC50 is 12.6 µM (active).
Turning to `Cc1ccccc1N1CCN(C(=O)c2ccccc2NC(=O)/C=C\C(=O)O)CC1`, the AC50 is 14.1 µM (active).
Still for that read-out and setting: next, `C[C@H](NCCc1ccc(O)cc1)[C@@H](O)c1ccc(O)cc1`: “inactive”.
As to `c1cncc(CNc2ncn[nH]2)c1`, the activity, negative = inhibition was -1.61% [at 11.4 µM].
`Cc1ccc2nc(SCc3nc4c(cnn4-c4ccccc4)c(=O)[nH]3)[nH]c2c1`: the half-maximal activity concentration (AC50) was 4.47 µM (active).
Regarding `CCSC[C@@H](N)C(=O)O`, the “activity, negative = inhibition” value is 4.58% [at 11.4 µM].
In general, AC50 refers to the concentration giving half of the maximal activity seen.
On to `COc1cc2c3cc1Oc1c(OC)c(OC)cc4c1[C@@H](Cc1ccc(O)c(c1)Oc1ccc(cc1)C[C@@H]3N(C)CC2)CN(C)C4`, for which the “activity, negative = inhibition” value is -25.3% [at 11.4 µM].
Regarding `NNC(=O)CCc1ccc2ccc3ccccc3c2c1`, the AC50 is 1.58 µM (active).
For the compound `O=c1c(-c2cccc(F)c2)nc2cncnc2n1C1CC1`, the “activity, negative = inhibition” value is -5.69%.
On to `O=C(O)Cc1cc(Cl)ccc1O`, for which the “activity, negative = inhibition” value was 12.8% [at 11.4 µM].
Consider `CCc1ccc(OCC(=O)OC2CCS(=O)(=O)C2)cc1` (centres undefined), for which the “activity, negative = inhibition” value was 1.1%.
For the compound `c1cn(-c2ncnc3ccc(-c4ccoc4)cc23)cn1`, the activity, negative = inhibition is -25.3% [at 2.29 µM].
`C[C@H]1COC(=O)[C@H]2CCCN2C(=O)[C@@H](C)COC(=O)[C@H](Cc2ccccc2)NC1=O`: the activity, negative = inhibition is 13.4% [at 11.4 µM].
The same measure, in the same setting: the figure for `COc1ccc(-c2nc(N)c3ncn([C@H]4O[C@@H](CO)[C@@H](O)[C@@H]4O)c3n2)cc1` is 8.82% [at 11.4 µM]; for `C[C@@H]1/C=C\CC(=O)OC[C@H](C)C(=O)N[C@@H](Cc2ccccc2)C(=O)OC1` it is 10.4% [at 11.4 µM]; for `Cc1cc(C)nc(SCC(=O)N/N=C\c2sccc2C)n1` it is -15.8%.
Consider `CCn1c(SCC(=O)N2CCN(S(=O)(=O)c3ccccc3)CC2)nnc1-c1cccs1`, for which the AC50 entry was “inactive”.
On to `NC([N-]/N=C/c1ccccn1)=[S]=[Fe].O=S(=O)(O)O`, for which the activity, negative = inhibition was -29.5% [at 11.4 µM].
Regarding `O=C1C(Cc2ccccc2)NC(=S)N1c1ccccc1` (centres undefined), the “activity, negative = inhibition” value was -101%.
Turning to `Cc1noc(C)c1C(=O)N1CCC2(CCN(Cc3ccncc3)CC2)CC1`, the “activity, negative = inhibition” value is -13.8%.

The record behind these values is PubChem BioAssay AID1851 (National Center for Advancing Translational Sciences (NCATS), 2009).
